Laboratory results taken from PubChem BioAssay (EPA / NIEHS).
Some compounds were tested as several samples or in several runs, with calls that do not always agree. Activity calls are given as the source filed them. How the source made its calls: active means hit-call score of the fitted dose curve at least 0.9, where 1 is the maximum; inactive means score below 0.9.

What was measured:
[1] = read-out: Interferon-gamma inducible Protein 10 (IP10), CXCL10 (gene 3627); test: BSK_hDFCGF_IP10: BioMAP Diversity Plus: hDFCGF Assay for Interferon-gamma inducible Protein 10 (IP10) Biomarker Activity (AID 2283053); settings: primary human foreskin fibroblasts; actives raise or lower the signal
Outline: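 ELISA quantification of IP-10 after a 24 h chemical exposure of human dermal foreskin fibroblast primary cultures. Both increases and decreases versus DMSO fitted.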

[2] = read-out: Urokinase-type plasminogen activator receptor (uPAR), PLAUR (gene 5329); test: BSK_CASM3C_uPAR: BioMAP Diversity Plus: CASM3C Assay for Urokinase-type plasminogen activator receptor (uPAR) Biomarker Activity (AID 2283054); settings: primary human coronary artery smooth muscle cells; actives raise or lower the signal;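 further: cell-surface uPAR protein level quantified by ELISA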
[3] = read-out: Vascular cell adhesion molecule 1 (VCAM1), VCAM1 (gene 7412); test: BSK_CASM3C_VCAM1: BioMAP Diversity Plus: CASM3C Assay for Vascular cell adhesion molecule 1 (VCAM1) Biomarker Activity (AID 2283055); settings: primary human coronary artery smooth muscle cells; actives raise or lower the signal;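 further: VCAM-1 protein level quantified by ELISA on the cells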
[4] = read-out: Collagen III, COL3A1 (gene 1281); test: BSK_hDFCGF_CollagenIII: BioMAP Diversity Plus: hDFCGF Assay for Collagen III Biomarker Activity (AID 2283056); settings: primary human foreskin fibroblasts; actives raise or lower the signal
Outline: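 Human foreskin fibroblast primary cultures sampled 24 h after dosing; Collagen III quantified by ELISA. Signal fitted bidirectionally against DMSO baseline.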

[5] = read-out: Epidermal growth factor receptor (EGFR), EGFR (gene 1956); test: BSK_hDFCGF_EGFR: BioMAP Diversity Plus: hDFCGF Assay for Epidermal growth factor receptor (EGFR) Biomarker Activity (AID 2283057); settings: primary human foreskin fibroblasts; actives raise or lower the signal
Outline: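 EGFR levels by ELISA in human dermal fibroblast cultures, 24 h post-treatment, fitted bidirectionally versus DMSO. Parallel wells stained with sulforhodamine B to detect overt cytotoxicity.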

[6] = read-out: Interleukin-8 (IL8), CXCL8 (gene 3576); test: BSK_hDFCGF_IL8: BioMAP Diversity Plus: hDFCGF Assay for Interleukin-8 (IL8) Biomarker Activity (AID 2283058); settings: primary human foreskin fibroblasts; actives raise or lower the signal
Outline: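 Primary human foreskin fibroblasts (hDFCGF system) dosed with chemical; IL-8 measured by ELISA 24 hours later. Bidirectional curve fitting relative to DMSO baseline; cytotoxicity tracked in parallel cultures by SRB total protein staining.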

[7] = BSK_hDFCGF_Proliferation: Cell Proliferation Assessment in the BioMAP Diversity Plus: hDFCGF Assay (AID 2283059); settings: primary human foreskin fibroblasts;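 further: curves fitted for both rise and fall of signal versus DMSO baseline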
Outline: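 This proliferation readout used SRB total-protein staining of human foreskin fibroblasts […], normalized to DMSO with bidirectional curve fitting.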

[8] = read-out: Macrophage colony-stimulating factor (MCSF), CSF1 (gene 1435); test: BSK_hDFCGF_MCSF: BioMAP Diversity Plus: hDFCGF Assay for Macrophage colony-stimulating factor (MCSF) Biomarker Activity (AID 2283060); settings: primary human foreskin fibroblasts; actives raise or lower the signal
Outline: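 Human foreskin fibroblast primary cultures; M-CSF measured by ELISA 24 hours after chemical dosing. Bidirectional fitting relative to DMSO, with overt cytotoxicity tracked by parallel SRB total-protein staining (0.1% SRB, 10% TCA fixation, 560 nm).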

[9] = BSK_hDFCGF_SRB: Viability Assessment in the BioMAP Diversity Plus: hDFCGF Assay (AID 2283061); settings: primary human foreskin fibroblasts;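 further: cells exposed to compound for 24 h before the read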
Outline: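 Human foreskin fibroblasts in 96-well plates were treated 24 h. Total protein was measured by 0.1% SRB staining after 10% TCA fixation, read at 560 nm. Data were fitted bidirectionally against DMSO.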

[10] = read-out: TIMP metallopeptidase inhibitor 1 (TIMP1), TIMP1 (gene 7076); test: BSK_hDFCGF_TIMP1: BioMAP Diversity Plus: hDFCGF Assay for TIMP metallopeptidase inhibitor 1 (TIMP1) Biomarker Activity (AID 2283062); settings: primary human foreskin fibroblasts; actives raise or lower the signal
Outline: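 Human foreskin fibroblast primary cultures dosed for 24 h; secreted/surface TIMP-1 quantified by ELISA. Bidirectional curve fitting against DMSO baseline; cytotoxicity tracked in parallel cultures by SRB total-protein staining.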

[11] = read-out: Monokine induced gamma interferon (MIG), CXCL9 (gene 4283); test: BSK_hDFCGF_MIG: BioMAP Diversity Plus: hDFCGF Assay for Monokine induced gamma interferon (MIG) Biomarker Activity (AID 2283063); settings: primary human foreskin fibroblasts; actives raise or lower the signal
Outline: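 MIG/CXCL9 measured by ELISA 24 h after dosing primary human skin fibroblasts. Activity fitted in both directions against DMSO controls. Cytotoxicity was checked in parallel cultures by SRB staining read at 560 nm.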

[12] = read-out: Vascular cell adhesion molecule 1 (VCAM1), VCAM1 (gene 7412); test: BSK_hDFCGF_VCAM1: BioMAP Diversity Plus: hDFCGF Assay for Vascular cell adhesion molecule 1 (VCAM1) Biomarker Activity (AID 2283065); settings: primary human foreskin fibroblasts; actives raise or lower the signal;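 on AC50: VCAM-1 protein level quantified by ELISA after 24 h chemical exposure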
Outline: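 Human foreskin fibroblast primary cells dosed with chemical, VCAM-1 measured by ELISA at 24 h. Bidirectional curve fitting relative to DMSO as negative control/baseline.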

[13] = read-out: Plasminogen activator inhibitor-1 (PAI1), SERPINE1 (gene 5054); test: BSK_hDFCGF_PAI1: BioMAP Diversity Plus: hDFCGF Assay for Plasminogen activator inhibitor-1 (PAI1) Biomarker Activity (AID 2283066); settings: primary human foreskin fibroblasts; actives raise or lower the signal
Outline: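 PAI-1 levels in human dermal foreskin fibroblasts were quantified by ELISA 24 h after dosing, with gain or loss analysed against DMSO. Overt cytotoxicity was checked by sulforhodamine B total-protein staining in parallel cultures.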

[14] = read-out: Intercellular Adhesion Molecule 1 (ICAM1), ICAM1 (gene 3383); test: BSK_KF3CT_ICAM1: BioMAP Diversity Plus: KF3CT Assay for Intercellular Adhesion Molecule 1 (ICAM1) Biomarker Activity (AID 2283067); settings: primary human keratinocytes with fibroblasts; actives raise or lower the signal
Outline: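 Human keratinocyte–foreskin fibroblast co-culture was treated for 24 h. Cell-surface ICAM-1 was quantified by ELISA, fitted bidirectionally relative to DMSO. Cytotoxicity was checked in parallel cultures by SRB total-protein staining.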

[15] = read-out: Interferon-gamma inducible Protein 10 (IP10), CXCL10 (gene 3627); test: BSK_KF3CT_IP10: BioMAP Diversity Plus: KF3CT Assay for Interferon-gamma inducible Protein 10 (IP10) Biomarker Activity (AID 2283068); settings: primary human keratinocytes with fibroblasts; actives raise or lower the signal
Outline: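 Signal is secreted/surface IP-10 by ELISA in a human primary skin co-culture of keratinocytes and foreskin fibroblasts, taken 24 h post-dosing; DMSO served as negative control.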

[16] = BSK_KF3CT_SRB: Viability Assessment in the BioMAP Diversity Plus: KF3CT Assay (AID 2283069); settings: primary human keratinocytes with fibroblasts;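 further: read 24 h after compound addition; fitted for both signal gain and loss against DMSO baseline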
Outline: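 SRB read-out at 560 nm (0.1% stain, TCA-fixed cells) gauges overt cytotoxicity in a human skin keratinocyte–fibroblast co-culture 24 h post-dosing. Signal change was fitted bidirectionally relative to DMSO control.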

[17] = read-out: Interleukin-1 alpha (IL1a), IL1A (gene 3552); test: BSK_KF3CT_IL1a: BioMAP Diversity Plus: KF3CT Assay for Interleukin-1 alpha (IL1a) Biomarker Activity (AID 2283070); settings: primary human keratinocytes with fibroblasts; actives raise or lower the signal
Outline: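 Primary skin co-culture (keratinocytes, foreskin fibroblasts), 24 h exposure; ELISA for IL-1a; bidirectional curve fit vs DMSO.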

[18] = read-out: Transforming growth factor beta 1 (TGFb1), TGFB1 (gene 7040); test: BSK_KF3CT_TGFb1: BioMAP Diversity Plus: KF3CT Assay for Transforming growth factor beta 1 (TGFb1) Biomarker Activity (AID 2283072); settings: primary human keratinocytes with fibroblasts; actives raise or lower the signal
Outline: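 ELISA quantifies TGF-b1 at 24 h post-dose in a primary human skin co-culture of keratinocytes and fibroblasts, with gain or loss judged against DMSO. Parallel SRB total-protein staining flags overt cytotoxicity.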

[19] = read-out: TIMP metallopeptidase inhibitor 2 (TIMP2), TIMP2 (gene 7077); test: BSK_KF3CT_TIMP2: BioMAP Diversity Plus: KF3CT Assay for TIMP metallopeptidase inhibitor 2 (TIMP2) Biomarker Activity (AID 2283071); settings: primary human keratinocytes with fibroblasts; actives raise or lower the signal
Outline: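 TIMP-2 measured by ELISA at 24 h in human keratinocyte/fibroblast primary co-cultures exposed to chemicals. Both increases and decreases were fitted against DMSO. Parallel cultures were stained with SRB for total protein as an overt-cytotoxicity check.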

[20] = read-out: Matrix Metallopeptidase 1 (MMP1), MMP1 (gene 4312); test: BSK_hDFCGF_MMP1: BioMAP Diversity Plus: hDFCGF Assay for Matrix Metallopeptidase 1 (MMP1) Biomarker Activity (AID 2283064); settings: primary human foreskin fibroblasts; actives raise or lower the signal
Outline: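 ELISA read-out of MMP1 from human foreskin fibroblasts (primary skin cells), 24 h post-dose. Gain or loss of signal was fitted bidirectionally versus DMSO negative control; cytotoxicity was checked by SRB in parallel cultures.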

Measured: AC50

CCCOc1ccc(S(=O)(=O)N2CCN(CC)CC2)cc1-c1nc2c(CC)n(Cc3ccccn3)nc2c(=O)[nH]1
inactive: [1] | [2] | [3] | [4] | [5] | [6] | [7] | [8] | [9] | [10] | [11] | [12] | [13] | [14] | [15] | [16] | [17] | [18]

CCN(CC)C(=S)SSC(=S)N(CC)CC
inactive: [5]
active: [1] 1.67 µM | [2] 31.1 µM | [3] 30.6 µM | [4] 4.78 µM | [6] 2.81 µM | [7] 1.41 µM | [8] 1.76 µM | [9] 4.75 µM | [10] 2.03 µM | [12] 1.56 µM | [13] 3.95 µM | [14] 13.5 µM | [15] 9.46 µM | [16] 9.96 µM | [17] 13.4 µM | [19] 12.4 µM

C[C@@H](Oc1ccc(CNC(=O)c2cccnc2Oc2ccc3c(c2)OCO3)c(F)c1)C(=O)O
inactive: [1] | [2] | [3] | [4] | [5] | [6] | [7] | [8] | [9] | [10] | [11] | [12] | [13] | [14] | [15] | [16] | [17] | [18]

OC[C@H]1O[C@@](CO)(O[C@H]2O[C@H](CO)[C@@H](O)[C@H](O)[C@H]2O)[C@@H](O)[C@@H]1O
inactive: [1] | [2] | [3] | [4] | [5] | [6] | [7] | [8] | [9] | [10] | [11] | [12] | [13] | [14] | [15] | [16] | [17] | [18]

OC(Cn1cncn1)(Cn1cncn1)c1ccc(F)cc1F
inactive: [1] | [2] | [3] | [4] | [5] | [6] | [7] | [8] | [9] | [10] | [11] | [20] | [12] | [13] | [14] | [15] | [16] | [17] | [18]

NC(=O)N1c2ccccc2C=Cc2ccccc21
inactive: [1] | [2] | [3] | [4] | [5] | [6] | [7] | [8] | [9] | [10] | [11] | [12] | [13] | [14] | [15] | [16] | [17] | [18]

FC(F)(F)C(F)(F)C(F)(F)C(F)(F)C(F)(F)C(F)(F)I
inactive: [1] | [2] | [3] | [5] | [6] | [7] | [8] | [9] | [11] | [12] | [13] | [14] | [15] | [16] | [17] | [19]
active: [1] 30 µM | [7] 50.7 µM | [12] 48.3 µM
